This is a sample that favours compounds with a hit; in the whole collection about 0.35% have one here.
MBNL1 CUG block – inhibitors of human MBNL1 binding to CUG repeat RNA; Potency, µM (highest dose often 57.5 µM), for inactives: at the highest dose activity change, negative = inhibition, actives largely listed as inhibitors; hit rate 0.036% among 280,000; TR-FRET MBNL1-His/biotin-(CUG)12 binding, 665/545 ratio; active means well fitted inhibition curve with a large enough effect in the signal ratio, with a control signal flat, not every such curve was filed as active; inconclusive means small, poorly fitted or top-dose-only effect, or effect the other way, or a change in a side signal; inactive means no such curve, though single readings can be large or run the other way; the % refers to the signal ratio; further: potency means the concentration at half of the fitted maximal effect; on the % scale 0 is the no-effect control and ±100 the full control effect
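Compound titration spanned 92 nM–58 uM against the MBNL1-His/biotin-(CUG)12 complex. After 60 min at room temperature with 5 nM streptavidin-XL665 and 0.055 ng/ul terbium anti-His, ratiometric 665/545 nm emission (Ex 340 nm) normalized to controls.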
TRPV1 potentiator – potentiators of human vanilloid receptor 1 (TRPV1). Q8NER1. potentiation, % at 8.33 µM. hit rate 0.02% among 320,000. TRPV1-expressing cells, Fluo-8 calcium influx, capsaicin EC20 potentiation. AID 540277; in the data active means potentiation above about 80%; inconclusive means between about 30% and that limit; further: 0% is about no effect
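Cells expressing TRPV1 were dye-loaded with Fluo-8 and read kinetically: 10 s baseline, 3 min after compound (agonist portion), then 2 min after EC20 capsaicin (allosteric enhancer portion). Calcium-bound dye fluorescence at 480/520 nm.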
CBFb RUNX1 block – blocks binding between human CBF-beta and RUNX1; Potency, µM (highest dose often 59.8 µM), for the others: at the highest dose activity, negative = inhibition, usual class: inhibitors; AID 1477; 230,000 tested, under 10 active; AlphaScreen CBFb-His/RUNX1-biotin binding, biochemical; further: % of control where 0% means no effect
Target sequence (Q01196 whole entry, looked up): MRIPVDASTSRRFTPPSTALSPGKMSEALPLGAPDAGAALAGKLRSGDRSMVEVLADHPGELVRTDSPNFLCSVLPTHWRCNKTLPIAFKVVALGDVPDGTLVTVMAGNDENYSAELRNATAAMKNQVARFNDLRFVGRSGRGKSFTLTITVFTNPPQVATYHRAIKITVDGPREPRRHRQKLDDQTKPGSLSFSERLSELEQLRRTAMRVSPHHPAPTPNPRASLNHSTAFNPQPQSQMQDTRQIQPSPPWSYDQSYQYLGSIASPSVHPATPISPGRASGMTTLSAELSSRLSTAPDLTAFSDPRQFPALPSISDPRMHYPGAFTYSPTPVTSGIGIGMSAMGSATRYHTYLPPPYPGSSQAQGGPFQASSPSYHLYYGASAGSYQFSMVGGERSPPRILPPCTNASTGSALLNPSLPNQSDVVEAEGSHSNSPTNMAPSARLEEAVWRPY
Target sequence (Q13951 whole entry, looked up): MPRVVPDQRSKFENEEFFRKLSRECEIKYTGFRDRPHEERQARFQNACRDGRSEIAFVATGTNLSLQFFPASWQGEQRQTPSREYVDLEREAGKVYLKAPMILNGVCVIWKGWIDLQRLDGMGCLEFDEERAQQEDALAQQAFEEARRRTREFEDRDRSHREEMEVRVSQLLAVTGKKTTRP
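Proteins preincubated together for 20 min at RT before compound addition; 15 min later, nickel and streptavidin beads were added and left 90 min prior to AlphaScreen measurement.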
TRPV1 agonist – agonists of human vanilloid receptor 1 (TRPV1); Q8NER1; TRPV1-expressing cells, Fluo-8 calcium influx, agonist mode; activation, % at 8.33 µM; hit rate 0.19% among 320,000; in the data active means activation above about 80%; inconclusive means between about 30% and that limit; further: 0% is about no effect
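Fluo-8 calcium influx in TRPV1-expressing cells, kinetic read (ex 480/em 520 nm). Compound added and read 3 min for agonist activity, followed by capsaicin at EC20 final and 2 min further read for enhancement.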
TCR activator – T cell receptor activation; 330,000 tested, under 10 active; primary human leukocytes, anti-CD3, IL-2 HTRF, 48 h; Potency, µM (top dose mostly 9.22 µM), inactives show top-dose activation of IL-2 secretion, most hits filed as activators; further: % of control where 0% means no effect
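48 hr co-incubation of compounds, a-CD3 beads and primary human leukocytes; IL-2 quantified homogeneously by HTRF with anti-IL-2 K and d2 conjugates.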
Luc counter – Kinase-Glo luciferase inhibition (counter-screen); Kinase-Glo luciferase, ATP luminescence, 8 min; Potency, µM (top dose mostly 38.3 µM), without a hit: top-dose activity change, negative = inhibition, usual class: inhibitors; hit rate 0.28% among 200,000; AID 1379; further: potency means the concentration at half of the fitted maximal effect; on the % scale 0 is the no-effect control and ±100 the full control effect; nearly all actives have a fitted effect of over 60% in size
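Luminescence was the read-out, taken after 8-minute incubation at ambient temperature. Luciferase turned over luciferin with 10 uM ATP in imidazole pH 7.2 buffer containing KCl, MgCl2, Tween 20 and BSA.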
An asterisk follows results filed as active; [ ] = another dose, or the depositor's remark. Unless noted, the call rests on the fitted dose curve; in most records, active means well fitted curve in the direction sought with a large enough effect; inconclusive means small, poorly fitted or top-dose-only effect, or another doubt; inactive means no such curve, though single readings can be large; an effect the other way counts as inactive or inconclusive.

Screening CCCCCCCCC/C=C/CC1CC(=O)OC1=O (stereo not given) returned CBFb RUNX1 block 0.3%[21.7 µM].
CCOc1ccc(C(C)NC(=S)NCc2ccc(F)cc2)cc1 (stereo not given) was read as MBNL1 CUG block -12.1%, TRPV1 potentiator -9.5, TRPV1 agonist 86.5* and TCR activator -3.5%.
Cc1ccc(OCCSc2nc3ccccc3n2CC(=O)O)cc1C was read as MBNL1 CUG block -2.7%, TRPV1 potentiator 95.4*, TRPV1 agonist -1.9 and TCR activator -9.6%.
CC(=C/c1ccco1)/C=N/N1CCN(c2ccccc2)CC1 was read as MBNL1 CUG block -5.1%, TRPV1 potentiator -10.2, CBFb RUNX1 block -15.0%, TRPV1 agonist -1.7, TCR activator 6.2% and Luc counter 10µM*.
Screening C[C@@H]1CC2(OC(O)[C@]3(C)O[C@H]23)O[C@H]2C[C@@]3(C)[C@@H]4CC[C@H]5C(C)(C)C(O[C@@H]6OC[C@@H](O)[C@H](O)[C@H]6O)CC[C@@]56C[C@@]46CC[C@]3(C)[C@@H]12 (stereo not given in full) returned CBFb RUNX1 block 17.5%[21.7 µM].
Screening Cc1ccc(C(=O)Nc2ccc(SC(F)F)cc2)s1 returned MBNL1 CUG block 5.7%, TRPV1 potentiator -13.3, CBFb RUNX1 block inconclusive, TRPV1 agonist 85.8*, TCR activator 6.9% and Luc counter -1.4%.
Screening C=C1C=C(C(F)F)n2ncc(C(=O)Nc3ccc(C(C)CC)cc3)c2N1 (stereo not given) returned TRPV1 potentiator -1.2 and TRPV1 agonist 1.5.
`O=C(Nc1ccc([N+](=O)[O-])cc1)N1CCCCCC1` gave MBNL1 CUG block inconclusive, TRPV1 potentiator -20.1, TRPV1 agonist 19.4 and TCR activator -4.2%.
`Cc1ccc2c(c1)-c1nc3ccccc3cc1C2=NC1CCCCC1` gave MBNL1 CUG block inconclusive, TRPV1 potentiator -6.0, CBFb RUNX1 block -0.5%, TRPV1 agonist 14.2, TCR activator 3.6%[46.1 µM] and Luc counter -1.7%.
`O=C(N/N=C/c1ccccc1)c1n[nH]c2c1CCCC2` gave MBNL1 CUG block 3.5%, TRPV1 potentiator -19.3, CBFb RUNX1 block -1.6%, TRPV1 agonist 83.3*, TCR activator 0.6% and Luc counter -21.7%.
COc1ccc(N=CC2=C(O)c3ccccc3C2=O)cc1 was read as MBNL1 CUG block 20.3%, TRPV1 potentiator -11.4, CBFb RUNX1 block -1.5%, TRPV1 agonist 3.3, TCR activator -10.9% and Luc counter 4.47µM*.
`CN1CCN(C(=O)c2ccc(-n3c(=O)c(=O)[nH]c4ccccc43)cc2)CC1` gave Luc counter -3.3%.
`CCc1nc(Nc2cccc(OC)c2)c2oc3ccccc3c2n1` gave MBNL1 CUG block inconclusive, TRPV1 potentiator -0.3, TRPV1 agonist 81.4* and TCR activator 6.0%.
Screening CCN(c1ccc(NC(=O)c2ccc(Cl)nc2)cc1)C(C)C returned TRPV1 potentiator -11.0, CBFb RUNX1 block -1.1%, TRPV1 agonist 84.3*, TCR activator 6.6% and Luc counter -3.7%.
`COc1cccc(CCNC(=O)CCc2nnc(-c3cc(C)oc3C)o2)c1` gave MBNL1 CUG block -2.3%, TRPV1 potentiator 100.7*, TRPV1 agonist 2.6 and TCR activator -2.7%.
For O[N+]1=CC=CCC1=S.On1ccccc1=S.[Zn] the results were CBFb RUNX1 block -4.3% and Luc counter -6.8%.
CCOC(=O)CCCCC(=O)c1[nH]c(=O)[nH]c1CSCCO was read as MBNL1 CUG block 3.55µM*, TRPV1 potentiator -0.9, CBFb RUNX1 block inconclusive, TRPV1 agonist -1.5 and Luc counter 0.8%.
Screening C[C@H]1C[C@H]2[C@H]3CCC4=CC(=O)C=C[C@@]4(C)[C@]3(F)[C@H](O)C[C@]2(C)[C@@]1(O)C(=O)COP(=O)(O)O returned Luc counter -4.6%[7.66 µM].
`Cc1ccc(C(C)NC(=S)NCc2ccc(F)cc2)c(C)c1` (stereo not given) gave MBNL1 CUG block 2.0%, TRPV1 potentiator -4.0, TRPV1 agonist inconclusive and TCR activator -1.3%.
`c1ccc2c(c1)oc1c(Nc3ccc(CN4CCOCC4)cc3)ncnc12` gave MBNL1 CUG block -15.8%, TRPV1 potentiator -8.3, CBFb RUNX1 block 1.6%, TRPV1 agonist 84.5*, TCR activator -15.0% and Luc counter 1.4%.
For c1coc(-c2nc3cc4ccccc4cc3nc2-c2ccco2)c1 the results were TRPV1 potentiator -8.4 and TRPV1 agonist -1.2.
Screening CC(C)N(CCNC(=O)c1ccc(Cc2nc3ccccc3[nH]2)cc1)C(C)C returned Luc counter -1.8%.
For CN(C)c1ccc(N/C=C/C(=O)c2ccccc2)cc1 the results were MBNL1 CUG block 31.5%, TRPV1 potentiator 3.5, CBFb RUNX1 block 7.4%, TRPV1 agonist 2.7, TCR activator 1.8% and Luc counter 3.98µM*.
Screening CN(C)CC(O)Cn1c2ccc(Br)cc2c2cc(Br)ccc21 (stereo not given) returned CBFb RUNX1 block 13.3%.
Screening CCNC(=S)N1CCN(c2nc(CC)nc3sc4c(c23)CCCC4)CC1 returned MBNL1 CUG block 1.7%, TRPV1 potentiator 4.8, TRPV1 agonist 82.5* and TCR activator 4.9%.
For NC=O the results were CBFb RUNX1 block 5.9%[21.7 µM].
COc1ccc(/C=N/N2C(=O)c3ccccc3C2=O)cc1 was read as MBNL1 CUG block inconclusive, TRPV1 potentiator -8.3, CBFb RUNX1 block 0.2%, TRPV1 agonist 6.3, TCR activator -2.1%[46.1 µM] and Luc counter 14.1µM*.
O=C(Nc1ccc2c(c1)nc1n2CCSC1)c1ccco1 was read as MBNL1 CUG block 6.6%, TRPV1 potentiator inconclusive, CBFb RUNX1 block 0.2%, TRPV1 agonist -0.9 and Luc counter 10µM*.
Screening CC(NC(=O)c1ccccc1NC(=O)c1ccccc1)C(=O)N1CCOCC1 (stereo not given) returned TRPV1 potentiator 7.1, CBFb RUNX1 block 5.6%, TRPV1 agonist 80.2*, TCR activator -6.9%[46.1 µM] and Luc counter 0.2%.
For Cc1ccc(Cn2c(=N)c(C(=O)NCC3CCCO3)cc3c(=O)n4cccc(C)c4nc32)cc1 (stereo not given) the results were MBNL1 CUG block inconclusive, TRPV1 potentiator -11.0, TRPV1 agonist 81.8* and TCR activator -9.5%.
CCN(C(=O)COC(=O)c1cccnc1Nc1ccccc1F)C1CCS(=O)(=O)C1 (stereo not given) was read as MBNL1 CUG block -15.9%, TRPV1 potentiator 27.1, CBFb RUNX1 block -3.4%, TRPV1 agonist 4.6, TCR activator 1.9%[46.1 µM] and Luc counter 10µM*.
Clc1ccc(/C=C\c2nc(Cl)c(-c3ccc(Cl)cc3)c(Cl)n2)cc1 was read as Luc counter -4.4%[7.66 µM].
C=CCN(CC=C)c1cnn(-c2nc3ccccc3[nH]2)c(=O)c1Cl was read as MBNL1 CUG block inconclusive, TRPV1 potentiator 6.8, CBFb RUNX1 block -1.6%, TRPV1 agonist -2.8, TCR activator -10.4% and Luc counter 14.1µM*.
